Screening results (PubChem BioAssay)
Sampled rows, rich in hits. Any-hit rate of the full collection: about 11%.
L3MBTL1 inh: qHTS Assay for the Inhibitors of L3MBTL1. AID 485360, 2010. hit rate 0.66% among 230,000. AlphaScreen L3MBTL1–H3K9me1 peptide binding. Potency, µM (doses to about 57.1 µM), for inactives: top-dose activity, negative = inhibition, usual class: inhibitors; note: potency is the fitted concentration of half-maximal effect; % is set by controls: 0 for no effect and ±100 for the full control effect; nearly all actives have a fitted effect of over 60% in size
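AlphaScreen proximity signal between nickel-chelate acceptor and streptavidin donor beads (final 10 ug/mL) reports binding of 50 nM L3MBTL1 to 75 nM biotin-H3 K9me1 peptide; complex incubated with compounds 30 min at room temperature; cefsulodin titration as control.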
PI5P4K alpha inh: qHTS for Inhibitors of phosphatidylinositol 5-phosphate 4-kinase (PI5P4K); hit rate 1.2% among 330,000; max response, %; PI5P4Kalpha enzyme, ADP-Glo luminescence, 60 min; hits give low values; Phosphatidylinositol 5-phosphate 4-kinase type-2 alpha (Homo sapiens), P48426; active = max response of -50% or lower; inconclusive = between -30% and -50%; inactive = -30% or higher; note: value at the top dose of about 77 µM; % is set by controls: 0 for no effect and ±100 for the full control effect
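Enzyme plus substrate dispensed, test compounds pinned in, then ATP (5 microM final) added. After 60 min at RT, ADP-Glo reagent 1 for 45 min and reagent 2 for 30 min preceded luminescence imaging.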
JMJD2A Tudor: qHTS Assay for Inhibitors of JMJD2A-Tudor Domain; hit rate 4.4% among 390,000; AlphaScreen JMJD2A-Tudor / H3K4me3 peptide binding; Potency, µM (titrated, usually from 114 µM), for inactives: at the top dose activity change, negative = inhibition, most hits filed as inhibitors; Lysine-specific demethylase 4A (Homo sapiens), O75164; AID 504339, 2011; note: potency is the fitted concentration of half-maximal effect; % is set by controls: 0 for no effect and ±100 for the full control effect; nearly all actives have a fitted effect of over 50% in size
BAZ2B inh: qHTS Assay for Inhibitors of BAZ2B. hit rate 4.4% among 360,000. AlphaScreen BAZ2B-H3K14Ac peptide displacement. Potency, µM (top dose mostly 114 µM), without a hit: at the highest dose activity change, negative = inhibition, actives largely listed as inhibitors. Bromodomain adjacent to zinc finger domain protein 2B (Homo sapiens), Q9UIF8; note: potency is the fitted concentration of half-maximal effect; % is set by controls: 0 for no effect and ±100 for the full control effect; nearly all actives have a fitted effect of over 60% in size
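BAZ2B (50 nM) with biotin-H3(5-23)K14Ac peptide (50 nM) in PBS pH 7.4, 0.01% Tween-20, preformed 30 min, then compound 30 min at room temperature; top concentration 110uM. AlphaScreen streptavidin donor/nickel chelate acceptor beads (10 ug/mL final), 20 min dark, signal read.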
HP1b binding inh: HTS for Inhibitors of HP1-beta Chromodomain Interactions with Methylated Histone Tails | AID 540317, 2011 | AlphaScreen HP1-beta / biotin-H3K9me3 peptide binding | Potency, µM (series often up to 114 µM), for the others: top-dose activity change, negative = inhibition, most hits filed as inhibitors | hit rate 0.56% among 390,000; note: potency is the fitted concentration of half-maximal effect; nearly all actives have a fitted effect of over 70% in size
Target sequence (P83916 whole entry, looked up): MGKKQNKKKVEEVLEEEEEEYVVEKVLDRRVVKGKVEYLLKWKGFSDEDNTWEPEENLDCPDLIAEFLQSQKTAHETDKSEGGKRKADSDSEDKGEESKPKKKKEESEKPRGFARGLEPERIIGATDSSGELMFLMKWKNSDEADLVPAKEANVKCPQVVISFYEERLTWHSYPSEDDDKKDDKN
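AlphaScreen: HP1-beta (50 nM) preformed 30 min with biotin-H3(1-18)K9me3 peptide (50 nM) in PBS pH 7.4, 0.01% Tween-20. Compound added for 30 min at RT, then streptavidin donor/nickel chelate acceptor beads (10 ug/mL) for 30 min.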
G9a inh: qHTS Assay for Inhibitors of Histone Lysine Methyltransferase G9a; hit rate 8.8% among 350,000; G9a H3K9 monomethylation, AlphaScreen, 2 h; Potency, µM (titrated, usually from 102 µM), without a hit: top-dose activity, negative = inhibition, usual class: inhibitors; note: potency is the fitted concentration of half-maximal effect; % is set by controls: 0 for no effect and ±100 for the full control effect; nearly all actives have a fitted effect of over 75% in size
Target sequence (Q96KQ7 913-1193 limits assumed): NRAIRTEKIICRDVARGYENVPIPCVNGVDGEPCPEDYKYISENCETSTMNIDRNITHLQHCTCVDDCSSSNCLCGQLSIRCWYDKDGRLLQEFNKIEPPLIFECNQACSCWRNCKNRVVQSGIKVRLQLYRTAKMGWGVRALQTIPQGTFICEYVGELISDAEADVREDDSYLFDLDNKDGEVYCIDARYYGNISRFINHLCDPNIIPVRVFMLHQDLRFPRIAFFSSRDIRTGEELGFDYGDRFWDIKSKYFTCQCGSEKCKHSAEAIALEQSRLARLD
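Chemiluminescent proximity detection of H3K9 monomethylation, read after 10 min bead incubation in the dark. Reaction: 20 nM G9a, 500 nM biotin-H3K9 peptide, 20 uM SAM cofactor, 2 h, room temperature, following 15 min enzyme-compound preincubation.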
* marks the source's active call; other numbers are inactive results; ? = inconclusive; . = not tested or not shown; ! = repeats disagree; [ ] = dose if it differs, or a comment. Unless noted, calls come from the whole dose curve; as a rule, active = well fitted inhibition curve with a large enough effect; inconclusive = small, poorly fitted or top-dose-only effect; inactive = no such curve, though single readings can be large or run the other way.

SMILES	L3MBTL1 inh	PI5P4K alpha inh	JMJD2A Tudor	BAZ2B inh	HP1b binding inh	G9a inh
O=C1c2ccccc2C(=O)c2cc(S(=O)(=O)Nc3ccccc3)ccc21	-17%	0	?	11µM*	?	?
COc1ccc(N2CC(NC(=O)C3CCCCC3)CC2=O)cc1 (centres undefined)	.	.	-9%	-9%	3%	-3%[59 µM]
CC(C)CC1N=C2c3ccccc3N=C(SCC(=O)NCCc3ccc(Cl)cc3)N2C1=O (centres undefined)	.	.	1%	-2%	29%	-3%[12.7 µM]
CCn1c(C)nc2cc(C(=O)NNS(=O)(=O)c3c(F)cc(F)c(Cl)c3F)ccc21	6%	2	25µM*	-20%	17%	40µM*
O=C(CNc1ccc2ccccc2c1)N/N=C/c1cc2ccccc2nc1Cl	-14%	6	?	?	-13%	10µM*
Cn1cc(Br)c(C(=O)Nc2sc3c(c2C(N)=O)CCCC3)n1	.	-8	-19%	-5%	-10%	35µM*
Cc1cc(Nc2cccc(C(F)(F)F)c2)nc2ccc(NC(=O)c3ccc(N(C)C)cc3)cc12	.	.	-14%	-18%	33%	-21%[59 µM]
O=S(=O)(c1ccccc1)c1nc(-c2cccs2)oc1SCc1ccccc1F	.	.	-1%	3%	61%	?
O=C(O)COc1ccccc1/C=N/NC(=O)c1ccc(F)cc1	20%	0	-16%	?	16%	45µM*
CC(C)C/C(O)=C/c1nc2cc(Cl)ccc2oc1=O	-12%	9	?	?	16%	35µM*
C=C(CN(C)C)C(=O)c1ccc2c(c1)OCO2	.	4	14µM*	.	?	.
COc1cc(CNCc2cccnc2)ccc1OCC(=O)NC(C)(C)C	-5%	-7	-20%	-34%	33%	?
COc1ccc(NC(=O)c2nc(S(=O)(=O)Cc3ccc(C)cc3)ncc2Cl)cc1	.	.	-15%	2%	34%	?
Cc1ccc(-c2cc(C(=O)NCCN3CCOCC3)c3ccccc3n2)o1	.	-3	-7%	-14%	40%	28µM*
Cc1cc2c(s1)c1c(C)nn(Cc3ccc(F)cc3)c(=O)c1n2C	2%	.	.	1%	.	-1%[12.7 µM]
CCOc1ccc(-n2c(SCc3ccccc3)nc3c([nH]c4ccccc43)c2=O)cc1	.	.	?	-1%	19%[57 µM]	-5%[59 µM]
O=C(/C=C/c1ccco1)Nc1ccc(Cl)c(S(=O)(=O)N2CCOCC2)c1	-10%	0	?	?	-13%	50µM*
CC(c1ccccc1)C1OCC(C[N+]2(C)CCCCC2)O1 (centres undefined)	.	3	56µM*	-19%	?	?
Cc1ccc(C2=Nc3ccccc3SC(c3cccc([N+](=O)[O-])c3)C2)cc1 (centres undefined)	-3%	2	?	22µM*	8%	45µM*
CN1c2cccc3cccc(c23)N(C)C1(C)C	-29%	-2	?	50µM*	?	-41%[0.0925 µM]
NC(=O)CC[C@@H]1NC(=O)[C@@H]2CCCN2C(=O)c2cc([N+](=O)[O-])cc(I)c2NCCC[C@@H](C(N)=O)NC1=O	6%	-2	-18%	-11%	54%	45µM*
CCOC(=O)c1[nH]cnc1C(=O)N[C@@H](C)c1ccccc1	-10%	3	-20%	56µM*	33%	7%[0.501 µM]
Nc1ccc(OCc2ccccc2)cc1	?	0	?	?	-15%	11µM*
CC1(C)Cc2c(sc3nc(SCC(=O)O)nc(N)c23)CO1	-1%	4	-13%	-3%	33%	21%
